Experimental data as given in PubChem BioAssay AID463173 (ICCB-Longwood Screening Facility, Harvard Medical School, 2010).
Among all 52,000 compounds or so, about 1,700 (3.3%) were called active. The list comes from a sample in which actives are over-represented; it also holds similar structures and randomly drawn compounds. Unmarked numbers belong to inactive results. No stated cut-off is given here; in the data, active means survival mostly below about 52% (no sharp cut-off); inactive means mostly above about 56%.

Test system: Wild type
Assay: growth inhibition of S. aureus wild type versus tarO mutant, primary screen, teichoic acid synthesis inhibitors, RN4220, OD600 (AID 463173)
Details: S. aureus RN4220 wild type/DeltatarO growth, OD600, 18 h, active compounds read low, screened at 18.75 µg/mL (by protocol)

SMILES | survival
COc1cc(Cl)c(C)cc1Nc1nc2ccccc2n2cnnc12 | 127%
Cc1cccc(N2CCN(C(=O)c3cnn(-c4ccc(F)cc4F)c3C3CCN(C(=O)OC(C)(C)C)CC3)CC2)c1C | 99%
O=C(NC1CC2CCCC(C1)N2CC(=O)N1CCCc2ccccc21)c1ccccc1 (stereo not drawn) | 97%
COc1ccccc1NC(=O)CSc1ncc(CO)n1Cc1ccc(F)cc1 | 121%
Cc1ccc(-n2c(=O)c3c(C)c(C)sc3n(Cc3ccc(F)cc3Cl)c2=O)cc1C | 60%
COC(=O)c1c(NC(=O)c2ccccc2C(=O)O)sc2c1CCCC2 | 110%
CC(C)c1ccc(Nc2c(-c3ccccn3)nc3ccccn23)cc1 | -21% (active)
CCOC(=O)C1CCN(c2c(C(=O)c3ccc(OCC)cc3)cnc3ccc(OC)cc23)CC1 | 0% (active)
CCn1c(C(=O)NCc2ccc(F)cc2)cc2oc3ccccc3c21 | 115%
O=C(NCc1ccccc1Cl)c1ccc2oc(=O)n(Cc3ccccc3)c2c1 | 81%
CCCCCn1c(NCc2ccc(OC)cc2)nc2ccccc21 | -2% (active)
COc1ccc(OC)c(NC(=O)Cc2c(C(=O)O)n(C)c3ccc(C)cc23)c1 | 88%
O=C(NCCc1ccc(Cl)cc1)C(=O)NCC(c1ccco1)S(=O)(=O)c1cccs1 (stereo not drawn) | -3% (active)
O=C(CSc1ccc2nnc(CCNS(=O)(=O)c3ccccc3)n2n1)Nc1ccccc1C(F)(F)F | 107%
Cc1nc2nc(NCc3cccc(Br)c3)[nH]n2c(=O)c1Cc1ccccc1 | 68%
O=C(CC(c1cccs1)N1Cc2ccccc2C1=O)Nc1ccc(F)cc1 (stereo not drawn) | 91%
O=C(CCc1ccccc1)Nc1nnc(CCN2CCCCC2)s1 | 97%
Cc1c(NC(=O)C(C)(C)Oc2ccc(Cl)cc2)cccc1-c1nc2ccccc2o1 | 1% (active)
COc1ccc(-c2cc(C(F)(F)F)n3nc(C(=O)NCC45CC6CC(CC(C6)C4)C5)cc3n2)cc1 | 62%
COc1ccc(-n2c(=O)c3sc4ccccc4c3n(Cc3ccccc3)c2=O)cc1 | 81%
CCN(CC)c1cc(C)c2cc(NC(=O)/C=C/c3ccc(C)cc3)ccc2n1 | 68%

SMILES | survival
COc1ccc(OC)c(NC(=O)c2sc3nc4c(cc3c2N)CCCCCC4)c1 | 70%
COc1ccc(OCC(=O)NC2CC(=O)N(c3cccc(OC)c3)C2)cc1 (stereo not drawn) | -3% (active)
CCOc1cc(Br)c(C2C(C(=O)OC)=C(C)NC3=C2C(=O)c2ccccc23)cc1OCC (stereo not drawn) | 96%
Cc1ccc(C)c(N2CCN(C(=O)c3ccc(NC(=O)c4nsc5ccccc45)cc3)CC2)c1 | 63%
Cc1nc2cccnc2n1C1CCN(C(=O)Nc2ccccc2C(F)(F)F)CC1 | 72%
COc1ccc(Cc2nc3ccccc3n2Cc2ccccc2F)cc1 | 23% (active)
O=S(=O)(c1ccc(-c2csc(=Nc3ccc(F)cc3)n2CCCCCCO)cc1)N1CCCC1 | 55%
Cc1ccc2nc(Cl)c3cc(C(=O)N4CCCC(C)C4)sc3c2c1 (stereo not drawn) | -2% (active)
CCOC(=O)c1cccc(NC(=O)c2ccc3snnc3c2)c1 | 84%
N#Cc1ccc2ccn(CC(N)=O)c2c1 | 95%
O=C1c2[nH]nc(-c3ccccc3O)c2C(c2ccc(F)cc2)N1CCO (stereo not drawn) | 81%
COC(=O)c1cc2occc2n1Cc1cccc(C)c1 | -1% (active)
N#Cc1cccc(NC(=O)C2CCN(c3cnccn3)CC2)c1 | 105%
CCOc1cc(C(=O)N2CC(=O)Nc3ccc(F)cc3C2c2ccccc2)cc(OCC)c1OCC (stereo not drawn) | 75%
Cc1ccccc1-c1nnc(NC(=O)CC(C)C)s1 | 116%
COc1ccc(NC(=O)c2ccco2)cc1NC(=O)COc1cc(C)ccc1C(C)C | 85%
O=C(CSc1nnc(-c2ccncc2)n1-c1ccccc1)Nc1ccc(F)cc1 | 72%
CCOC(=O)c1cnc2c(Cl)cc(Cl)cc2c1Nc1ccccc1OC | 65%
O=C(CN1CCCC1)Nc1nc(-c2ccc3c(c2)CCN3C(=O)C2CC2)cs1 | 116%
COC(=O)COc1ccc(S(=O)(=O)N2CCCCC2)cc1C | 117%
O=C(Nc1ccccc1C(F)(F)F)c1cc(-c2ccc3c(c2)OCCO3)on1 | 113%

SMILES | survival
Cc1ccc(C2c3c(-c4cc(C)ccc4O)n[nH]c3C(=O)N2Cc2ccco2)cc1 (stereo not drawn) | 1% (active)
COc1cccc(C(=O)Nc2nc(-c3nnn(-c4cc(C)ccc4C)c3C)ns2)c1 | 72%
Fc1ccc(NCc2nc3ccccc3n2CCOc2ccccc2Cl)cc1 | 95%
Cc1ccc(CNC(=O)CN2C(=O)CCc3cc(S(=O)(=O)N4CCCCC4)ccc32)cc1 | 91%
Cc1c(Cl)cccc1-c1ccc(C(=O)Nc2ccc3oc(-c4cccnc4)nc3c2)o1 | 79%
Cc1nc2sc(C(=O)Nc3ccc(F)cc3)c(N)c2c(-c2ccc(Br)cc2)c1C(=O)Nc1ccc(Cl)cc1 | 88%
Fc1cccc(-c2cc3nc4c(c(NCCCN5CCOCC5)n3n2)CCCC4)c1 | 103%
O=S(=O)(NCCc1cn2ccsc2n1)c1ccc(Cl)cc1 | 129%
O=C(Nc1nnc(S(=O)(=O)N2CCCCCC2)s1)c1ccccc1 | 48%
CCOc1ccc(NC(=O)c2cnn3c2NC(c2ccccc2)=CC3c2cccc(OC)c2OC)cc1 (stereo not drawn) | 85%
COc1cccc(CNc2ccc3c(c2)ncn3C)c1OC | 121%
Cc1ccc(CNC(=O)CN2Cc3ccccc3C2=O)cc1 | 76%
CCCCN1CC(c2nc3ccccc3n2CCCCOc2ccc(C)cc2C)CC1=O (stereo not drawn) | -5% (active)
Cc1ccc(CCNC(=O)Cn2c(-c3cccs3)cc3ccccc32)cc1 | 119%
O=C(c1cc(-c2ccc(O)cc2)on1)N1CCN(c2ccccc2)CC1 | 51%
Cc1cccc(N2CCN(CCCNC(=O)Cn3ncc4c([nH]c5ccccc54)c3=O)CC2C)c1 (stereo not drawn) | 101%
COc1ccc(C)cc1NC(=O)NCc1cccn1Cc1ccccc1 | 98%
CCc1nc(SCc2ccccc2)[nH]c(=O)c1C | 102%
CCCN(CCC)CC(O)Cn1cc(/C=C/C(=O)c2ccc(OCC)cc2)c2ccccc21 (stereo not drawn) | 23% (active)
COc1cccc(CNC(=O)Cc2c(C(=O)O)c(C)cn2C)c1 | 0% (active)
CCSC(=C(C#N)C#N)c1cc2c([nH]1)CCCC2 | 116%
